# Results from article PMC9574860, “Chemical Toolkit for PARK7: Potent, Selective, and High-Throughput” (Journal of Medicinal Chemistry, 2022).
# In all, about 7,900 compounds went through this assay and about 400 (5.1%) showed an effect of 50% or more. Only a selection was taken, and strong results are over-represented in it overall.
# Molecular target: Parkinson's disease protein 7 (PARK7/DJ1) (human, UniProt Q99497)
# Experiment: primary screen, percent inhibition; read as competition with a fluorescent probe by fluorescence polarization; higher = more effect of the substance
# Conditions: 100 µM
# Procedure, shortened: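 Fluorescence-polarization probe displacement (JYQ-107, 20 nM final, 2 h) after 2 h preincubation of PARK7 (0.2 μM final) with each fragment at 100 μM final. Read-out ex/em 480/520 nm; remaining activity derived from FP signal loss relative to reference controls.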
# Parkinson's disease protein 7 (PARK7/DJ1), sequence (Q99497 whole entry, looked up): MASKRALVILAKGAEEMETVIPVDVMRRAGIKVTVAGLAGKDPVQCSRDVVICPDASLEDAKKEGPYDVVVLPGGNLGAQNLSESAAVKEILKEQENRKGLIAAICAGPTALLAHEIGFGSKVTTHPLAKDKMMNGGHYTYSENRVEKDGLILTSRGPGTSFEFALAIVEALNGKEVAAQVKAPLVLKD
row,SMILES,Inhibition %
1,N#Cc1ccc2c(n1)CCCC2,7.43%
2,O=C(CCl)Nc1ccc(Cl)c(F)c1,36.8%
3,N#CC(=Cc1ccccc1)C(=O)N1CCC(C(N)=O)CC1,9.67%
4,N#Cc1c(-c2ccccc2)nc(S)[nH]c1=O,13.2%
5,O=C(CCl)NCc1cccs1,3.94%
6,COc1cccc(NC(=O)CCl)c1,19.1%
7,C=CC(=O)NCC1CCCSC1 (stereo not shown),13.8%
8,C=CC(=O)N1CCCC(N(C)Cc2noc(C)n2)CC1 (stereo not shown),1.13%
9,O=C(CCl)c1ccoc1,76.6%
10,N#Cc1nc2cc(N)ccc2s1,55.6%
11,O=S(=O)(F)c1ccc2cn[nH]c2c1,72.5%
12,C=CC(=O)NCC1(C)OCCc2sccc21 (stereo not shown),16.4%
13,O=C(CCl)Nc1cccc(Cl)c1,34.6%
14,O=C(c1cc(F)cc(F)c1)N1CCCCC1C1OCCO1 (stereo not shown),3.28%
15,O=c1onc(-c2ccccn2)n1C1C=CCCC1 (stereo not shown),5.08%
16,O=C(O)Cc1ccccc1CS,89.6%
17,CC1(C)C2CC=C(COCC3CO3)C1C2 (stereo not shown),3.87%
18,OB(O)C1=CCN(Cc2ccnn2-c2ccncc2)CC1,61.3%
19,O=C(CCl)Nc1ccc(Br)cc1,70.1%
20,N#Cc1[nH]ccc2nccc1-2,18.7%
21,COc1ccc(CN(C)C(=O)CCl)cc1F,58.3%
22,CCN(C(=O)CCl)c1ccccc1,44.6%
23,O=C(CCl)Nc1ccc2c(c1)OC1(CCCCC1)O2,93.3%
24,COC(=O)c1ccc(S(=O)(=O)F)cc1F,4.21%
25,Cc1cc(NS(=O)(=O)C=Cc2ccccc2)ccn1,29.4%
26,COC(=O)Cc1csc(NC(=O)CCl)n1,20.2%

row,SMILES,Inhibition %
1,C=CC(=O)NC(NC(=O)C=C)c1ccccc1,11.8%
2,COc1ccc(C2CCCN2C(=O)n2ccnc2)cc1 (stereo not shown),6.77%
3,Cc1nc(C(C)C)oc1Cn1ccnc1C#N,8.62%
4,CN(C(=O)CCl)c1nc2ccccc2s1,3.42%
5,O=C1CC2(CCNCC2)N1,3.72%
6,Cn1c(=O)[nH]c2ccc(B3OC(C)(C)C(C)(C)O3)cc21,0.0918%
7,CC1(C)OB(c2ccc(OCCS(C)(=O)=O)cc2)OC1(C)C,-1.19%
8,CCc1cnccc1C(=O)N1CCCC(C2OCCO2)C1 (stereo not shown),12.5%
9,O=C(CCCl)NC1CCCCC1,3.8%
10,O=C(CCl)NC1CCN(C(=O)CCc2ccccc2)CC1,11.9%
11,COC(=O)c1ccc(Cl)cc1S(=O)(=O)F,96.1%
12,Cc1cc(C(=O)CCl)c(C)n1-c1ccon1,82.8%
13,C=CC(=O)NC(CO)C1CCCO1 (stereo not shown),6.87%
14,Cc1ccc(N)cc1S(=O)(=O)F,95.9%
15,Cn1ccc(Nc2ccc(S(=O)(=O)F)cn2)n1,4.77%
16,Cc1csc(NC(=O)CS)n1,71.5%
17,CC1(c2ccc(S(=O)(=O)F)cc2)OCCO1,6.74%
18,O=C(CCl)N1CCN(c2ccc([N+](=O)[O-])cc2)CC1,7.53%
19,CC(=O)N1CCc2sc(C(=O)CCl)cc2C1,73.5%
20,N#Cc1nc(C2CC2)oc1N1CCN(C(=O)C2CC2)CC1,5.36%
21,Cc1ccc(C=CS(=O)(=O)Nc2ccc(C#N)cn2)cc1,11.1%
22,O=C(CCl)c1ccc(F)c(F)c1,22.1%
23,CCCOc1cc(C)c(C)cc1S(=O)(=O)n1ccnc1C,8.09%
24,N#CC(=Cc1ccc(-c2nc3ccccc3s2)o1)C(=O)O,3.06%
25,C=CC(=O)NCCc1nnc2n1CCCCC2,8.54%
26,Cc1cc(Br)ccc1NC(=O)CCl,19.7%

row,SMILES,Inhibition %
1,C=CC(=O)N1CCN(CC(C)C)C(=O)C1,0.18%
2,CC(C)CN(C1CC1)S(=O)(=O)C=Cc1ccccc1,13.3%
3,C#CC(=O)Nc1ccc(CC(=O)O)cc1,0.397%
4,O=C(CCl)NCc1ccc2c(c1)OCO2,14%
5,CN(C(=O)c1cc(C(N)=O)cs1)C1CC(C)(C)OC1=O (stereo not shown),7.6%
6,C=CC(=O)NC1COc2cc(Cl)ccc2C1 (stereo not shown),6.51%
7,O=C(O)c1cccc(CS)c1,30.4%
8,N#Cc1cnc(OCC(F)(F)F)cn1,4.9%
9,NC(=O)Cc1ccc(C(=O)CCl)s1,97.4%
10,C=CC(=O)Nc1cc(C(F)(F)F)n[nH]1,9.56%
11,C=CC(=O)N1CCN(c2ncccn2)CC1,9.58%
12,O=C(CCl)c1ccc2[nH]c(=O)[nH]c2c1,63.2%
13,C=CC(=O)N1CCC(C#N)(COC)CC1,5.2%
14,CN(CCc1nccs1)C(=O)c1cccnc1S,5.89%
15,NC(=O)CN(C1CCCC1)S(=O)(=O)C=Cc1ccccc1,7.09%
16,O=S(=O)(F)c1ccc(S(=O)(=O)Nc2cccc(F)n2)cc1,54.7%
17,FC(F)(F)c1ccc(S)nn1,25.5%
18,Cc1ccc2ccccc2c1B(O)O,0.986%
19,N#Cc1nnc(-c2ccccc2)s1,11.8%
20,CC1(NC(=O)CCl)CCS(=O)(=O)C1 (stereo not shown),2.17%
21,CC(=O)SCCc1csc(-c2ccccn2)n1,9.81%
22,Nc1nccnc1S,26.8%
23,CC1(C)OB(c2ccnc3c(O)cccc23)OC1(C)C,22.4%
24,O=C1CC(c2ccccc2)N1 (stereo not shown),7.05%
25,CNC(=O)Oc1noc(C)c1C,84.8%
26,CC(C)(C)C(=O)NNS(=O)(=O)c1cccc(S(=O)(=O)F)c1,97.2%

row,SMILES,Inhibition %
1,O=C(CCl)Nc1ccc(S(=O)(=O)N2CCCCC2)cc1,92.7%
2,COc1ccccc1NS(=O)(=O)C=Cc1ccccc1,7.7%
3,Cc1cc(F)ccc1OS(=O)(=O)c1cnn(C)c1,9.05%
4,CC1CCCCC1NC(=O)Cn1cnc(C#N)n1 (stereo not shown),5.45%
5,Cc1nn(C)c(NS(=O)(=O)C=Cc2ccccc2)c1C,11.2%
6,CN(C)C=C(C#N)c1ccccn1,19.1%
7,C=CC(=O)Nc1cnc2c(C)cccn12,8.53%
8,O=C1CCC(CC(=O)Nc2cccc(S(=O)(=O)F)c2)CC1,98.3%
9,CC(=O)Nc1ccc(OC(=O)N(C)C)cc1,10.8%
10,O=C(CCl)NC(=O)Nc1ccc(Br)cc1,23.3%
11,O=C1CCCc2cc(C(=O)CCl)ccc2N1,86.5%
12,CN(Cc1cccnc1)C(=O)n1ccnc1,10.8%
13,Cc1cccc(NC(=O)CCl)c1,8.99%
14,NC(=O)Nc1ccc(S(=O)(=O)F)cc1,18.9%
15,CCN(c1ccc(C(F)(F)F)c(C#N)n1)C1CCOC1 (stereo not shown),8.44%
16,COCc1ccc(SC(=O)N(C)C)cc1,7.64%
17,C=CC(=O)N1CCC(CS(C)(=O)=O)C1 (stereo not shown),4.28%
18,Cc1ccc2[nH]c3c(c2c1)CN(C(=O)n1ccnc1)CC3,67.1%
19,O=C(CCCl)Nc1ccc2c(c1)OCCO2,7.65%
20,N#Cc1ccc(N2CC(O)CC2c2cccc(F)c2)cn1 (stereo not shown),3.63%
21,CS(=O)(=O)N1CCCc2cc(C(=O)CCl)ccc21,76.4%
22,C=CC(=O)N1CCN(CC2CCOCC2)CC1,12.9%
23,O=C(CCl)NCCc1ccc(Cl)cc1Cl,23.1%
24,CSc1ccc(C(=O)CCl)cc1NC(C)=O,37.7%
25,CC1(C)OB(c2ccc(C(F)C(F)(F)F)cc2)OC1(C)C (stereo not shown),3.09%
26,N#Cc1ccn(-c2ccccc2)n1,6.25%

row,SMILES,Inhibition %
1,O=C1CCc2cc(C(=O)CCl)c(F)cc2N1,1.18%
2,Cc1cc(C(=O)CCl)c(C)n1-c1ncn[nH]1,60%
3,N#CC(=Cc1ccc(CSC(F)F)o1)C(N)=O,16.4%
4,FC(F)(F)c1cccc(C2CO2)c1 (stereo not shown),2.09%
5,C=CC(=O)NC1C2CCOC2C12CCC2 (stereo not shown),8.04%
6,CS(=O)(=O)c1ccccc1NC(=O)CCl,11.4%
7,Cc1cccc(OCC(=O)Nc2ccc(S(=O)(=O)F)cc2)c1,9.17%
8,C=CC(=O)N1CCCN(c2ccccn2)CC1,12.3%
9,CN1CCN(CCCCl)CC1.Cl.Cl,9.44%
10,CN(C)C(=O)c1cccc(NC(=O)CCl)c1,12.2%
11,O=c1[nH]c(S)nc2[nH]ncc12,4.43%
12,CC1(C)OB(CC2CC3(CCOCC3)C2)OC1(C)C,3.09%
13,COc1nc(C#N)sc1C,2.94%
14,OB(O)C1CCN(Cc2cc(-c3ccccn3)n[nH]2)C1 (stereo not shown),29.8%
15,O=C(CCl)Nc1ccc(Oc2ccccc2Cl)cc1,93.7%
16,O=c1[nH]nc(S)n2cccc12,26.7%
17,O=S(=O)(C=Cc1ccccc1)Nc1ccc(F)c(F)c1,1.18%
18,Sc1ccc2ccccc2n1,14.2%
19,Cc1nc(C)c(C=C(C#N)C(=O)NC(C)C)o1,3.38%
20,C=CC(=O)N1CCC(c2ccnn2C)CC1,4.28%
21,Cl.O=C(CCl)Nc1cccnn1,26.1%
22,C=CC(=O)N1C[C@H](CC)CC[C@H]1C (racemic),10.5%
23,C=CC(=O)N1CCCC(c2nnc3n2CCC3)C1 (stereo not shown),5.59%
